# Bioassay records (PubChem)
# In the library only some 3.7% were active in any assay of this set; here they are far more common.
# PfHsp90 yeast 2 = growth inhibition of PfHsp90-expressing yeast, primary screen, antimalarial PfHsp90 inhibitor project, S. cerevisiae, BacTiter-Glo luminescence, single point, set 2; BacTiter-Glo ATP, 48 h; yeast lacking PDR1 and PDR3 efflux regulators; 0.32% of 310,000 active; inhibition, % at 9.4 µM;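 active means every replicate shows inhibition above about 80%, whatever the replicate mean, limit read from the data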
# NLRP3 yeast inh = NALP3 inflammasome inhibitors in reconstituted yeast, primary screen, luminescence, uHTS; Yeast reconstituted NLRP3/ASC/caspase-1, beta-gal luminescence, 24 h; inhibition, % at 10 µM; 0.39% of 330,000 active;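 active means inhibition of 50% or more; inactive means inhibition below 50%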
# tim23-1 inh = growth inhibitors of tim23-1 mutant yeast, primary screen, luminescence, uHTS | 1.3% of 330,000 active | AID 463212, 2010 | S. cerevisiae tim23-1 growth, BacTiter-Glo luminescence, 24 h | inhibition, % at 20 µM;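 active means growth inhibition of the mutant yeast at or above 50%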;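 further: temperature-sensitive mutant grown at 25 °C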
# tim10-1 inh = growth inhibitors of tim10-1 mutant yeast, primary screen, luminescence, uHTS | S. cerevisiae tim10-1 ts strain growth, BacTiter-Glo, 24 h | inhibition, % at 20 µM | 2.2% of 330,000 active | AID 463190, 2010;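 active means inhibition of at least 40%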;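 further: mutant grown at 25 °C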
# TIM10 inh = growth inhibitors of isogenic TIM10 control yeast, primary screen, counter-screen for tim10-1 yeast inhibitor project, luminescence, uHTS; inhibition, % at 10 µM; S. cerevisiae TIM10 strain growth, BacTiter-Glo luminescence, 24 h; AID 463195, 2010; 1.4% of 330,000 active;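 active means inhibition of 40% or more at the single tested concentration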;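 further: wild-type TIM10 isogenic control strain grown at permissive 25 °C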
# tim10-1 conf = growth inhibitors of tim10-1 mutant yeast, confirmation, single concentration, luminescence, S. cerevisiae; shares compounds with tim10-1 inh; S. cerevisiae tim10-1 ts strain growth, BacTiter-Glo, 24 h; inhibition, % at 20 µM; 56% of 7,400 active;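 active means inhibition of yeast growth at or above a set limit in either of two repeat tests at 20 µM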;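 further: tim10-1 mutant grown at permissive 25 °C to find synthetic lethal compounds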
# A number is an active result; 0 = inactive; - = no result shown.
SMILES,PfHsp90 yeast 2,NLRP3 yeast inh,tim23-1 inh,tim10-1 inh,TIM10 inh,tim10-1 conf
c1ccc(N2CCN(c3nc4cc5c(cc4s3)OCO5)CC2)cc1,0,0,0,0,0,-
Oc1ccc(CN2CCCCC2)c2cccnc12,0,0,0,0,0,-
COc1cc(C(=O)NCCOc2cc(C)cc(C)c2)cc(OC)c1OC,0,0,0,0,0,-
Cc1cccc(CCNC(=O)c2cccc3c2C(=O)N(C2CCCCC2)C3)c1,0,0,0,52,0,0
Cc1ccc(CNC(=O)c2ccc(Cn3nc(C)c(Cl)c3C)o2)cc1,109,0,0,55,0,54
O=C(COC(=O)CCS(=O)(=O)c1ccccc1)Nc1cc(S(=O)(=O)N2CCCCC2)ccc1Cl,-,0,0,40,0,42
O=C(N=Nc1ccc(NOC(=O)c2ccccc2Br)cc1)c1ccccc1O,-,0,0,50,0,37
Cn1nc(-c2ccccc2)cc1NC(=O)Nc1ccc(C(C)(C)C)cc1,0,0,0,41,0,39
O=C(Cn1cc(CNC(=O)C2CCCCC2)nn1)Nc1cc(C(F)(F)F)ccc1Cl,0,0,0,0,0,-
O=C(Nc1ncccc1O)c1ccc(S(=O)(=O)Nc2ccccc2)cc1,0,0,0,0,0,-
COc1ccc(C(=O)Nc2nnc(-c3ccco3)s2)cc1,0,0,0,0,0,-
COC(=O)c1cc(C(=O)NCC2CCCCC2)cc([N+](=O)[O-])c1,0,0,0,0,0,-
Cc1c(C(=O)c2ccccc2)c(=O)n(C)c(=O)n1C,0,0,0,0,0,-
CC(C)(C)C(=O)[C@@H]1[C@@H]2C(=O)N(C3CCCCC3)C(=O)[C@@H]2[C@H]2c3ccccc3C=CN12,0,0,0,40,0,0
CN(CCCS(=O)(=O)[O-])c1ccc(/C=C/c2ccc3ccccc3[n+]2C)cc1,0,0,0,43,0,0
CSc1ccccc1NC(=O)C1CC(c2ccccc2Cl)=NO1 (stereo not given),0,0,0,0,0,-
COc1ccccc1NC(=O)c1sc2nc(-c3ccco3)ccc2c1N,-,0,0,0,0,-
O=C(ON=C1CCN(S(=O)(=O)c2ccccc2)CC1)c1ccccc1,-,0,0,58,0,56
COc1ccccc1-c1nn2c(C(F)(F)F)nnc2s1,-,0,0,45,0,34
O=C(N/N=C/c1ccc([N+](=O)[O-])o1)c1cc(-c2ccncc2)nc2ccccc12,0,0,0,0,0,-
C#CCN(Cc1ccccc1)S(=O)(=O)C=C,-,0,0,0,0,-
COc1cc2c(cc1NC(=O)CSc1nc3ccccc3[nH]1)oc1ccccc12,0,0,0,41,0,0
Oc1c(Cl)cc(Cl)cc1/C=C/c1ccc2cccc(O)c2n1,0,0,0,43,0,33
COc1cc(C(=O)NCC2CCCO2)ccc1OCc1ccc(Cl)cc1 (stereo not given),0,0,0,0,0,-
Cn1c2ccccc2c(=O)c2ccc(C#CC3(O)CCCCC3)cc21,0,0,0,47,0,34
SMILES,PfHsp90 yeast 2,NLRP3 yeast inh,tim23-1 inh,tim10-1 inh,TIM10 inh,tim10-1 conf
C=CCn1c(O)c(C2=c3ccccc3=NC2=O)sc1=Nc1ccc(O)cc1,0,0,0,63,0,0
CC(C)c1ccc(-c2c(NCCc3ccccc3)c(=O)c2=O)cc1,0,0,0,0,0,-
COc1cc(Br)cc(/C=C/c2ccc3cccc(O)c3n2)c1O,0,0,0,49,0,38
COc1ccc(OC)c(/C=C/c2ccc3cccc(O)c3n2)c1,0,0,0,0,0,-
CCOc1ccc2nc(SC3CC(=O)N(c4cccc(OC)c4)C3=O)sc2c1 (stereo not given),0,0,0,42,0,37
CCC(=O)N1CCN(c2ccnc3cc(Cl)ccc23)CC1,0,0,0,0,0,-
Cn1nc(-c2ccc(Cl)cc2)cc1NC(=O)Nc1ccccc1,0,0,0,0,0,-
Cc1ccc(-c2nc(C#N)c(NCc3cccc4c3OCO4)o2)cc1,0,0,0,44,0,0
C/C(=N\NC(=O)c1cc(-c2cccs2)nc2ccccc12)c1ccccn1,0,0,0,67,0,48
N=c1oc2cc(O)ccc2cc1C(=O)Nc1ccccn1,-,0,0,0,0,-
CCCn1c(NC(=O)c2ccc(Cl)c(S(=O)(=O)N3CCCC3)c2)nc2ccccc21,0,0,0,44,0,31
COc1ccc(/C=N/NC(=O)CCSc2nc3ccccc3s2)cc1,0,0,0,0,0,-
CC(=C/c1ccc(C(C)C)cc1)/C=N/NC(=O)CSc1ccccn1,0,0,0,47,0,0
COc1ccc2oc(C(=O)N3CCc4ccccc43)c(C)c2c1,0,0,0,0,0,-
COc1ccc(CCNC(=O)Nc2cccs2)c(OC)c1,0,0,0,40.8,0,36.2
COc1cccc(C(=O)NCCS(=O)(=O)NCCc2ccc(OC)c(OC)c2)c1,0,0,0,0,0,-
COc1cc2c(cc1NC(=O)Nc1ccc(C)cc1)oc1ccccc12,0,0,0,43,0,41
CC(CNC(=O)COc1ccccc1)OC(=O)Nc1ccc(Cl)c(Cl)c1 (stereo not given),0,0,0,50,0,43
Cc1ccc(NC(=O)CN(c2ccc(Cl)cc2)S(=O)(=O)c2cc([N+](=O)[O-])ccc2Cl)c(C)c1,0,0,0,44,0,0
Cc1ccn2cc(-c3cccc(S(=O)(=O)N4CCCC4)c3)nc2c1,0,0,0,50,0,0
Cc1c(C(=O)N2CCC(C)CC2)oc2ccc3c(c12)C(O)CC1(CCCCC1)O3 (stereo not given),0,0,0,49,0,0
Cc1nc(-c2ccccc2)cc(-c2ccccc2)n1,0,0,0,0,0,-
O=C(O)c1ccccc1NC(=O)c1ccccc1Nc1ccccc1,0,0,0,0,0,-
O=C(CSc1nnc2c(n1)[nH]c1ccccc12)Nc1ccc2c(c1)OCO2,0,0,0,0,0,-
